# Key:
# Test in all cases: SPOT peptide array binding signal intensity (averaged, normalized) (arbitrary units (background-subtracted, floor 0; scale differs between SH3 domains)); higher = stronger binding of the SH3 domain to the peptide
# [1] = target: AgAbp1
# Summary of the method: (§1)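 Spot intensities were captured after detection with anti-GST antibody, an HRP-linked anti-mouse secondary and luminol, and quantified with Genespotter. The probes were GST-fused SH3 domains from four yeast species, produced in E. coli BL21(DE3), purified on glutathione Sepharose and incubated at 10 μg/ml overnight at 4°C on cellulose-bound synthetic 15-mer peptides with cysteines replaced by serines. Binding signal is the normalized, background-subtracted spot intensity averaged over replicates, and its arbitrary units differ between domains.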
# [2] = target: AgBbc1
# Summary of the method: as §1
# [3] = target: AgBem1-D1
# Summary of the method: as §1
# [4] = target: AgBzz1-D1
# Summary of the method: as §1
# [5] = target: AgBzz1-D2
# Summary of the method: as §1
# [6] = target: AgCyk3
# Summary of the method: as §1
# [7] = target: AgFus1
# Summary of the method: as §1
# [8] = target: AgHof1
# Summary of the method: as §1
# [9] = target: AgHse1
# Summary of the method: as §1
# [10] = target: AgLsb1
# Summary of the method: as §1
# [11] = target: AgLsb4
# Summary of the method: as §1
# [12] = target: AgMyo5
# Summary of the method: as §1
# [13] = target: AgNbp2
# Summary of the method: as §1
# [14] = target: AgRvs167
# Summary of the method: as §1
# [15] = target: AgSho1
# Summary of the method: as §1
# [16] = target: AgSla1-D1-D2
# Summary of the method: as §1
# [17] = target: AgSla1-D3
# Summary of the method: as §1
# [18] = target: CaAbp1-D1
# Summary of the method: as §1
# [19] = target: CaAbp1-D2
# Summary of the method: as §1
# [20] = target: CaBbc1
# Summary of the method: as §1
# [21] = target: CaBem1-D1
# Summary of the method: as §1
# [22] = target: CaBzz1-D1
# Summary of the method: as §1
# [23] = target: CaBzz1-D2
# Summary of the method: as §1
# [24] = target: CaCyk3
# Summary of the method: as §1
# [25] = target: CaFus1
# Summary of the method: as §1
# [26] = target: CaHof1
# Summary of the method: as §1
# [27] = target: CaHse1
# Summary of the method: as §1
# [28] = target: CaLsb1
# Summary of the method: as §1
# [29] = target: CaLsb4
# Summary of the method: as §1
# [30] = target: CaMyo5
# Summary of the method: as §1
# [31] = target: CaNbp2
# Summary of the method: as §1
# [32] = target: CaRvs167
# Summary of the method: as §1
# [33] = target: CaRvs167-3
# Summary of the method: as §1
# [34] = target: CaSho1
# Summary of the method: as §1
# [35] = target: CaSla1-D1-D2
# Summary of the method: as §1
# [36] = target: CaSla1-D3
# Summary of the method: as §1
# [37] = target: ScAbp1
# Summary of the method: as §1
# [38] = target: ScBbc1
# Summary of the method: as §1
# [39] = target: ScBem1-D1
# Summary of the method: as §1
# [40] = target: ScBzz1-D1
# Summary of the method: as §1
# [41] = target: ScBzz1-D2
# Summary of the method: as §1
# [42] = target: ScCyk3
# Summary of the method: as §1
# [43] = target: ScFus1
# Summary of the method: as §1
# [44] = target: ScHof1
# Summary of the method: as §1
# [45] = target: ScHse1
# Summary of the method: as §1
# [46] = target: ScLsb1
# Summary of the method: as §1
# [47] = target: ScLsb2
# Summary of the method: as §1
# [48] = target: ScLsb3
# Summary of the method: as §1
# [49] = target: ScLsb4
# Summary of the method: as §1
# [50] = target: ScMyo3
# Summary of the method: as §1
# [51] = target: ScMyo5
# Summary of the method: as §1
# [52] = target: ScNbp2
# Summary of the method: as §1
# [53] = target: ScPex13
# Summary of the method: as §1
# [54] = target: ScRvs167
# Summary of the method: as §1
# [55] = target: ScSho1
# Summary of the method: as §1
# [56] = target: ScSla1-D1-D2
# Summary of the method: as §1
# [57] = target: ScSla1-D3
# Summary of the method: as §1
# [58] = target: SpAbp1-D1
# Summary of the method: as §1
# [59] = target: SpBbc1
# Summary of the method: as §1
# [60] = target: SpBzz1-D1
# Summary of the method: as §1
# [61] = target: SpBzz1-D2
# Summary of the method: as §1
# [62] = target: SpCyk3
# Summary of the method: as §1
# [63] = target: SpHof1
# Summary of the method: as §1
# [64] = target: SpHof1-2
# Summary of the method: as §1
# [65] = target: SpHof1-3
# Summary of the method: as §1
# [66] = target: SpHse1
# Summary of the method: as §1
# [67] = target: SpLsb1
# Summary of the method: as §1
# [68] = target: SpLsb4
# Summary of the method: as §1
# [69] = target: SpMyo1
# Summary of the method: as §1
# [70] = target: SpNbp2
# Summary of the method: as §1
# [71] = target: SpPex13
# Summary of the method: as §1
# [72] = target: SpRvs167
# Summary of the method: as §1
# [73] = target: SpSla1-D1-D2
# Summary of the method: as §1
# [74] = target: SpSla1-D3
# Summary of the method: as §1
binder,measurement,setting,value
NFFRKKLGIPRKLKR,SPOT peptide array binding signal intensity,[1],227
same,SPOT peptide array binding signal intensity,[2],12
same,SPOT peptide array binding signal intensity,[3],94
same,SPOT peptide array binding signal intensity,[4],20
same,SPOT peptide array binding signal intensity,[5],45
same,SPOT peptide array binding signal intensity,[6],1.5
same,SPOT peptide array binding signal intensity,[7],142
same,SPOT peptide array binding signal intensity,[8],13.2
same,SPOT peptide array binding signal intensity,[9],1980
same,SPOT peptide array binding signal intensity,[10],3.5
same,SPOT peptide array binding signal intensity,[11],99
same,SPOT peptide array binding signal intensity,[12],2
same,SPOT peptide array binding signal intensity,[13],44
same,SPOT peptide array binding signal intensity,[14],5.33
same,SPOT peptide array binding signal intensity,[15],73
same,SPOT peptide array binding signal intensity,[16],368
same,SPOT peptide array binding signal intensity,[17],1.5
same,SPOT peptide array binding signal intensity,[18],1000
same,SPOT peptide array binding signal intensity,[19],1180
same,SPOT peptide array binding signal intensity,[20],31.5
same,SPOT peptide array binding signal intensity,[21],4
same,SPOT peptide array binding signal intensity,[22],47.5
same,SPOT peptide array binding signal intensity,[23],26
same,SPOT peptide array binding signal intensity,[24],≤ 0
same,SPOT peptide array binding signal intensity,[25],729
same,SPOT peptide array binding signal intensity,[26],0.5
same,SPOT peptide array binding signal intensity,[27],37.2
same,SPOT peptide array binding signal intensity,[28],1
same,SPOT peptide array binding signal intensity,[29],≤ 0
same,SPOT peptide array binding signal intensity,[30],0.75
same,SPOT peptide array binding signal intensity,[31],189
same,SPOT peptide array binding signal intensity,[32],8.83
same,SPOT peptide array binding signal intensity,[33],47
same,SPOT peptide array binding signal intensity,[34],447
same,SPOT peptide array binding signal intensity,[35],11
same,SPOT peptide array binding signal intensity,[36],2.5
same,SPOT peptide array binding signal intensity,[37],146
same,SPOT peptide array binding signal intensity,[38],4.5
same,SPOT peptide array binding signal intensity,[39],14
same,SPOT peptide array binding signal intensity,[40],9
same,SPOT peptide array binding signal intensity,[41],13.5
same,SPOT peptide array binding signal intensity,[42],53
same,SPOT peptide array binding signal intensity,[43],314
same,SPOT peptide array binding signal intensity,[44],1.25
same,SPOT peptide array binding signal intensity,[45],1910
same,SPOT peptide array binding signal intensity,[46],13.5
same,SPOT peptide array binding signal intensity,[47],8
same,SPOT peptide array binding signal intensity,[48],103
same,SPOT peptide array binding signal intensity,[49],3
same,SPOT peptide array binding signal intensity,[50],≤ 0
same,SPOT peptide array binding signal intensity,[51],0.5
same,SPOT peptide array binding signal intensity,[52],68
same,SPOT peptide array binding signal intensity,[53],0.5
same,SPOT peptide array binding signal intensity,[54],2.33
same,SPOT peptide array binding signal intensity,[55],473
same,SPOT peptide array binding signal intensity,[56],38.5
same,SPOT peptide array binding signal intensity,[57],6.25
same,SPOT peptide array binding signal intensity,[58],462
same,SPOT peptide array binding signal intensity,[59],3
same,SPOT peptide array binding signal intensity,[60],50
KRRAPPPVPKKPSSR,SPOT peptide array binding signal intensity,[1],5310
same,SPOT peptide array binding signal intensity,[2],1320
same,SPOT peptide array binding signal intensity,[3],274
same,SPOT peptide array binding signal intensity,[4],2790
same,SPOT peptide array binding signal intensity,[5],1090
same,SPOT peptide array binding signal intensity,[6],4
same,SPOT peptide array binding signal intensity,[7],42.5
same,SPOT peptide array binding signal intensity,[8],358
same,SPOT peptide array binding signal intensity,[9],332
same,SPOT peptide array binding signal intensity,[10],650
same,SPOT peptide array binding signal intensity,[11],374
same,SPOT peptide array binding signal intensity,[12],37
same,SPOT peptide array binding signal intensity,[13],6190
same,SPOT peptide array binding signal intensity,[14],106
same,SPOT peptide array binding signal intensity,[15],886
same,SPOT peptide array binding signal intensity,[16],107
same,SPOT peptide array binding signal intensity,[17],1230
same,SPOT peptide array binding signal intensity,[18],5770
same,SPOT peptide array binding signal intensity,[19],7000
same,SPOT peptide array binding signal intensity,[20],2030
same,SPOT peptide array binding signal intensity,[21],95
same,SPOT peptide array binding signal intensity,[22],7240
same,SPOT peptide array binding signal intensity,[23],4490
same,SPOT peptide array binding signal intensity,[24],458
same,SPOT peptide array binding signal intensity,[25],308
same,SPOT peptide array binding signal intensity,[26],0.75
same,SPOT peptide array binding signal intensity,[27],1600
same,SPOT peptide array binding signal intensity,[28],≤ 0
same,SPOT peptide array binding signal intensity,[29],2400
same,SPOT peptide array binding signal intensity,[30],4.75
same,SPOT peptide array binding signal intensity,[31],2600
same,SPOT peptide array binding signal intensity,[32],130
same,SPOT peptide array binding signal intensity,[33],21.8
same,SPOT peptide array binding signal intensity,[34],269
same,SPOT peptide array binding signal intensity,[35],3450
same,SPOT peptide array binding signal intensity,[36],1040
same,SPOT peptide array binding signal intensity,[37],3030
same,SPOT peptide array binding signal intensity,[38],669
same,SPOT peptide array binding signal intensity,[39],29
same,SPOT peptide array binding signal intensity,[40],2330
same,SPOT peptide array binding signal intensity,[41],82.5
same,SPOT peptide array binding signal intensity,[42],13
same,SPOT peptide array binding signal intensity,[43],45.5
same,SPOT peptide array binding signal intensity,[44],0.5
same,SPOT peptide array binding signal intensity,[45],448
same,SPOT peptide array binding signal intensity,[46],517
same,SPOT peptide array binding signal intensity,[47],684
same,SPOT peptide array binding signal intensity,[48],4730
same,SPOT peptide array binding signal intensity,[49],105
same,SPOT peptide array binding signal intensity,[50],439
same,SPOT peptide array binding signal intensity,[51],380
same,SPOT peptide array binding signal intensity,[52],6200
same,SPOT peptide array binding signal intensity,[53],512
same,SPOT peptide array binding signal intensity,[54],1260
same,SPOT peptide array binding signal intensity,[55],3480
same,SPOT peptide array binding signal intensity,[56],4950
same,SPOT peptide array binding signal intensity,[57],1400
same,SPOT peptide array binding signal intensity,[58],6350
same,SPOT peptide array binding signal intensity,[59],192
same,SPOT peptide array binding signal intensity,[60],1370
same,SPOT peptide array binding signal intensity,[61],1470
same,SPOT peptide array binding signal intensity,[62],2.5
same,SPOT peptide array binding signal intensity,[63],218
same,SPOT peptide array binding signal intensity,[64],37.8
same,SPOT peptide array binding signal intensity,[65],591
same,SPOT peptide array binding signal intensity,[66],179
same,SPOT peptide array binding signal intensity,[67],1780
same,SPOT peptide array binding signal intensity,[68],2060
same,SPOT peptide array binding signal intensity,[69],416
same,SPOT peptide array binding signal intensity,[70],188
same,SPOT peptide array binding signal intensity,[71],22
same,SPOT peptide array binding signal intensity,[72],1820
same,SPOT peptide array binding signal intensity,[73],1660
same,SPOT peptide array binding signal intensity,[74],1.5

# From the supplement of paper PMC4466140
